# Experimental data reported in PubChem BioAssay AID1347165 (National Center for Advancing Translational Sciences (NCATS), 2019).
# Hit rate of the full screen: of about 220,000 compounds, about 5,700 (2.6%) were called active. Not shown: some 18% with an inconclusive outcome. What follows is part of a selection rich in actives, with near analogues and random picks from the rest. Values without a mark were called inactive. Calls come from the whole dose curve; as a rule, active = well fitted inhibition curve with a large enough effect; inconclusive = small, poorly fitted or top-dose-only effect; inactive = no such curve, though single readings can be large or run the other way.
# Molecular target: Lysine-specific demethylase 5B (Homo sapiens) (UniProt Q9UGL1)
# Sequence (Q9UGL1 whole entry, looked up): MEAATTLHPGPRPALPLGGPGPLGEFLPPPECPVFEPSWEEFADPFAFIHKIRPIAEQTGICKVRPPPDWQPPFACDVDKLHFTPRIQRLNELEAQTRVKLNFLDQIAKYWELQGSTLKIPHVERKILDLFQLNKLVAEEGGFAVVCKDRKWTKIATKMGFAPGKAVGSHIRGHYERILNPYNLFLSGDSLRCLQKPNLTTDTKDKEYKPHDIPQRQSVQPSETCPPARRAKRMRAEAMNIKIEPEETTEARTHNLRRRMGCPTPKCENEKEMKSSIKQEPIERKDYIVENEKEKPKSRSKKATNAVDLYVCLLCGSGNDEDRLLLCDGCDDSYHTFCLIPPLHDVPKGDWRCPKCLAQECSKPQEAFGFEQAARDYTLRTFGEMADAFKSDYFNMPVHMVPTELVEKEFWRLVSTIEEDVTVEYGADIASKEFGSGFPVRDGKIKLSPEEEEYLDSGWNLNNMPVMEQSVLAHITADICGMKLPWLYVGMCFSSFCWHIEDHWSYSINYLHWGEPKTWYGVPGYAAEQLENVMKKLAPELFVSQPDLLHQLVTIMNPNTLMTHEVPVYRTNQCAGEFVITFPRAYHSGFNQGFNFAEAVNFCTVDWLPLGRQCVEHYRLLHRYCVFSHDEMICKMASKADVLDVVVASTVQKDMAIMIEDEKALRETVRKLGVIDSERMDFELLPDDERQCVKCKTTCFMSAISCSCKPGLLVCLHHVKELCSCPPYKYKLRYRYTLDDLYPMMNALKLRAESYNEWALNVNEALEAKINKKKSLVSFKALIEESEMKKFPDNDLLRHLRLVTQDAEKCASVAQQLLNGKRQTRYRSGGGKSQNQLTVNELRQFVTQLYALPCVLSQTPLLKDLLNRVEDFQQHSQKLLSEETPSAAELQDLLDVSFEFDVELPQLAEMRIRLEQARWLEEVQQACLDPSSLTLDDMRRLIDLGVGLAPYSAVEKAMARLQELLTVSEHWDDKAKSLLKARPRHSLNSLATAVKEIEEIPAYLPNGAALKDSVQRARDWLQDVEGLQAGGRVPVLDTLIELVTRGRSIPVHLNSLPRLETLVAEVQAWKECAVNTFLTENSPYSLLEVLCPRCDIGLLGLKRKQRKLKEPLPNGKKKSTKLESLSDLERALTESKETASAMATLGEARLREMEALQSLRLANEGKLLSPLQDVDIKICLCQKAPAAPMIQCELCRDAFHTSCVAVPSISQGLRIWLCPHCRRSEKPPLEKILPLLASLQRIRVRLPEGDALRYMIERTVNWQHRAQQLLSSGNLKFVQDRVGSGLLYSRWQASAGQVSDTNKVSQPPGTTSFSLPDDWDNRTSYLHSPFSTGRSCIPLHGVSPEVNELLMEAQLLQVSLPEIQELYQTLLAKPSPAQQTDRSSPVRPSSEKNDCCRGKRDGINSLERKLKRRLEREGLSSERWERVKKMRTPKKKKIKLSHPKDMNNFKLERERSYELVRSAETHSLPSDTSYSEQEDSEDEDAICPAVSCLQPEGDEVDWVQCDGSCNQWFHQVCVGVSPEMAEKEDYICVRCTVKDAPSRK
# Test: Primary screen for KDM5B Histone Demethylases FDH-coupled qHTS; note: nearly all actives have a fitted effect of over 70% in size; for activity change, negative = inhibition: 0% is about no effect
# Details: FDH-coupled NADH fluorescence (FDH is formaldehyde dehydrogenase); series mostly up to 57.7 µM; activity change, negative = inhibition: at the top concentration
# Outline: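 Here, H3K4me3 peptide (12.5 µM in substrate mix) is demethylated by KDM5BΔAP, 200 nM final, after 10 min compound exposure. Formaldehyde product is coupled through FDH (0.25 U/mL in mix) to NADH fluorescence; 30-min ΔRFU feeds dose-response curves.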
# Potency is the fitted concentration of half-maximal effect.
Structure (SMILES),"activity change, negative = inhibition",Potency
CNC(=O)[C@@H]1CN(Cc2cccc(OC)c2)C[C@H]1CO,-15.8%,
Cc1nc(-c2cn(C3CCCN(C(=O)c4cccs4)C3)nn2)no1 (stereo not given),13%,
CC(C)NC(=O)c1ccccc1NC(=O)C(Cl)Cl,-10.1%,
O=C(c1ccccc1F)N1CCC2(CC1)C(=O)NN=C2C1CC1,7.64% [at 86.2 µM],
COc1ccccc1C(=O)N1CCC2(C1)C(=NC1CCCCC1)NC(=O)N2c1cccnc1 (stereo not given),22.3% [at 115 µM],
Cc1[nH]c2ccccc2c1C(=O)C(=O)NC1CCS(=O)(=O)C1 (stereo not given),-13%,
COc1cccc(-c2noc(CC3CCN(C(=O)c4ccc(F)cc4)CC3)n2)c1,10.6%,
COc1ccc(-c2ccnc3nc(CC(C)C)nn23)c(F)c1,,28.2 µM (active)
Cn1cc(C#N)cc1-c1nc(COc2ccccc2)nn1CC(F)(F)F,-14.2%,
CC(C)NC(NC(=O)c1ccc(C(C)(C)C)cc1)C(Cl)(Cl)Cl (stereo not given),9.93%,
O=C1COc2ccc(-c3cncnc3)nc2CN1Cc1ccc(F)cc1,-30.4% [at 86.2 µM],
NC(=O)CN1CCC(NC(=O)c2cccc(F)c2)CC1,8.54%,
CCCc1nc(SCC(=O)N2CCCC2)c2c(=O)n(C)c(=O)n(C)c2n1,37.7%,
CC(=O)NC1(C)CCN(Cc2cnc(-c3ccc4c(ccn4C)c3)s2)CC1,,35.5 µM (active)
O=[N+]([O-])c1cccc2nc(/C=C/c3ccc(C(F)(F)F)cc3)ccc12,-0.0445%,
CCOc1ccc(NC(=O)CSc2nc3c(c(=O)[nH]2)CN(Cc2ccc(Cl)cc2)CC3)cc1,-4.81%,
O=C(NCCn1c(-c2ccccc2)nc2ccccc21)NCc1ccccc1,-25.5%,
COc1ccc(Nc2cc(C(=O)N3CCOCC3)c3ccccc3n2)cc1,-11.2%,
O=S(=O)(c1ccc(F)cc1)N1CCn2cccc2C1c1ccccc1F (stereo not given),-23.3%,
COc1ccccc1-c1cc(C(=O)N(C)C)nc2c1cnn2C,,89.1 µM (active)
COc1ccc(C(C)=O)cc1CSCc1coc(-c2ccc(C)cc2)n1,-2.24%,
CN(C)C(=O)c1cccc(NCC(=O)NC(=O)NCc2ccccc2)c1,0.332%,
COCCn1c(C)cnc1CC1CCN(C(=O)c2ccc(OC)cc2OC)CC1,34.2%,
Cn1ncc(Br)c1C(=O)NC1CCCC1,2.23%,
CN(C)C(=O)c1n[nH]c2c1CN(C(=O)c1cccc(C(F)(F)F)c1)CC2,0.85%,

Structure (SMILES),"activity change, negative = inhibition",Potency
CN(C)C(=O)c1nc(-c2ccc(Cl)cc2Cl)c2cnccn12,,100 µM (active)
Cn1cc(CN2C[C@@H](CO)[C@H](C(=O)NC3CC3)C2)cn1,-2.64%,
COc1cc(C(=O)OC2CCCCC2=O)ccc1OCc1ccccc1Cl (stereo not given),-12.3%,
COc1ccc(-n2cnc3cc(C(=O)NC4CCCC4)ccc32)cc1,-23.1%,
COc1ccc(CN2CCc3nc(C(=O)N4CCOCC4)oc3CC2)cc1OC,4.99% [at 86.2 µM],
COC[C@]1(O)CCN(C(=O)c2ccccc2C(F)(F)F)CC1(C)C,13.1%,
O=C(OCc1cccc(Cl)c1)c1ccc(N2CCOCC2)nc1,-16.1%,
O=C(NCC1CC1)c1nc2c(o1)CCN(Cc1cccc(F)c1F)CC2,-26.9% [at 86.2 µM],
COc1cccc(/C=C/C(=O)c2nc3ccccc3s2)c1OC(F)F,-17%,
O=C1NC(C(=O)NCc2ccccn2)Cn2cccc21 (stereo not given),-25.1%,
COCCN1C(=O)c2cccn2CC1CNC(=O)c1ccccc1F (stereo not given),-17.1%,
O=C(CCn1cccn1)N[C@@H]1CN(Cc2ccccc2)C[C@H]1CO,14.5%,
CN(CCc1cn[nH]c1)c1ccc(-c2nc(-c3ccccc3F)no2)cn1,,28.2 µM (active)
CC(C)c1nccn1CCCNc1nc(-c2ccncc2)nc2c1cnn2C,,22.4 µM (active)
CN(CCOc1ccccc1Cl)C(=O)c1cc2ccccc2oc1=O,5.68%,
CCN(CC)c1ccc(C(=S)N(C)C)cc1,-28.5%,
Cc1[nH]c2ccc(C(=O)N3CCN(C)CC3)cc2c1C,16.8%,
COc1ccc(OC)c(NC(=O)c2cc3n(n2)CC(c2ccc(Cl)cc2)OC3)c1 (stereo not given),,25.1 µM (active)
Cc1ccc(N2CCN(C(C(=O)O)c3c[nH]c4cc(NC(=O)C(C)C)ccc34)CC2)c(C)c1 (stereo not given),10.2%,
CCOCC(=O)Nc1nn(-c2cccc(F)c2)c2cccc(N3CCOC3=O)c12,,28.2 µM (active)
Cc1nc(-c2cn(C3CCCN(C(=O)c4cc(F)ccc4F)C3)nn2)no1 (stereo not given),18.6%,
CCCOCCCNC(=O)c1c(C)noc1-c1ccccc1Cl,6.54%,
CN(C)C[C@@H]1CN(c2ncccn2)C[C@H]1NC(=O)CCc1ccccc1,,28.2 µM (active)
Cc1ccc(C(=O)NC2CCSC2=O)cc1C (stereo not given),11.2%,
CCOC(=O)c1oc2cc(OC(C)=O)ccc2c(=O)c1-c1ccc(OC)cc1,-2.04%,

Structure (SMILES),"activity change, negative = inhibition",Potency
CN(C)C(=O)c1cccnc1OC1CCN(C(=O)Cc2ccc(Cl)cc2)C1 (stereo not given),-17.9%,
N#CC1CCN(C(=O)c2nc(-c3ccc(Cl)cc3)c3ccccn23)CC1,,25.1 µM (active)
COCCN1CCOc2nc(-c3cccc(C)c3)ncc2C1=O,-21.3% [at 86.2 µM],
CN(C)c1cccc(-c2cn(C)c(=O)n3cc(COc4ccc(Cl)cc4)nc23)c1,,25.1 µM (active)
O=[S+]([O-])(Nc1ccccc1)c1ccc2c(c1)OCCN(Cc1cccs1)C2,-9.43% [at 86.2 µM],
O=C(NCCc1ccc(Cl)cc1)c1ccc2nc(CCc3ccccc3)oc2c1,-15%,
O=C(NC1CCCN(c2cc(-c3ccc(Cl)cc3)[nH]n2)C1)c1ccccc1F (stereo not given),-5.14%,
Cc1c(C(=O)NCCN(C)C)oc2ccc(S(=O)(=O)N3CCCC3)cc12,14%,
Cc1ccc(C(=O)c2ccccc2C(=O)OCc2c(Cl)cccc2Cl)cc1,-9.31%,
COc1ccc(-c2ncc3c(n2)OCCN(CC2CC2)C3=O)cc1,,35.5 µM (active)
O=S(=O)(CCSc1nnc(-c2ccccc2)o1)c1ccc(Br)cc1,3.11%,
COc1ccc(NC(=O)c2cc3c(N(C)Cc4ccccc4)nc(C)cn3n2)cc1F,,17.8 µM (active)
Cc1nn(C)c2nc(OC(C)C(=O)Nc3ccccc3F)cc(-c3ccccc3)c12 (stereo not given),-20.6%,
Cc1ccc(N2CCN(C(=O)CCc3c(C)nc4c(c3C)c(=O)n(C)c(=O)n4C)CC2)c(C)c1,-17.7%,
O=C(c1nc2c(o1)CCN(Cc1ccccc1F)CC2)N1CCOCC1,-4.96% [at 86.2 µM],
Fc1ccc(-c2cnc3n[nH]c(-c4ccc5c(c4)OCO5)c3n2)cc1,4.47% [at 86.2 µM],
CC(C)(C)C(=O)NCCCC(=O)NCCc1cccs1,27.1%,
O=C(NCC1CC1)c1ccc(F)cc1,17.1%,
CCC(C(=O)Nc1ccc2c(c1)CN(Cc1cc(F)cc(F)c1)C(=O)CO2)c1ccccc1 (stereo not given),-6.69%,
Cc1ccccc1-c1ccc(C(=O)NCCCn2ccnc2C(C)C)cn1,-17.6%,
Cc1ccc(CN2CCC(Oc3cnc4c(ccn4CCN[S+](C)(=O)[O-])c3)CC2)c(F)c1,,31.6 µM (active)
CCCN1C(=O)Cc2cc(C(=O)NC3CC3)ccc21,9.76%,
O=C(CSc1nc2ccccc2s1)Nc1ccc2c(c1)CCC2,23.2%,
COCC(=O)N1CCN(C2CCN(CCc3ccccc3)C2=O)CC1 (stereo not given),-20.4%,
Cc1ccccc1C(=O)N1CCN(c2ccc([N+](=O)[O-])c(-n3nc(C)c4ccccc4c3=O)c2)CC1,8.7%,

Structure (SMILES),"activity change, negative = inhibition",Potency
O=C(Nc1cc(F)ccc1F)N1CCC2(CC1)Oc1ccccc1C(=O)N2Cc1ccccc1F,-2.84%,
O=C(c1cccc2[nH]ccc12)N1C[C@@H](CO)[C@H](c2ccccn2)C1,,17.8 µM (active)
C/C(=N/NC(=S)NCc1ccccc1)c1cccc(C(F)(F)F)c1,-5.68%,
COc1ccc(C(=O)N[C@@H]2C[C@H](COc3cccc(C)n3)[C@@H](O)[C@H]2O)cc1,-15.3% [at 86.2 µM],
Cc1cc(C)n(CC(=O)N2CCC3(CC2)NCCc2c3[nH]c3ccccc23)n1,-19.4%,
CNC(=O)c1sc(NCc2ccccc2OC)nc1C,-25%,
O=C(Nc1ccccc1)c1nc2c(o1)CCN(Cc1cccc(Cl)c1)CC2,,28.2 µM (active)
CN(CC1CCN(CCc2cccc(F)c2)CC1)C(=O)c1cn2cccnc2n1,,28.2 µM (active)
CCOc1ccc(CC(=O)NC2CCN(c3cc(-c4ccc(F)cc4)[nH]n3)CC2)cc1OCC,13.2%,
CC(NC(=O)c1ccc(F)cc1)C12CC3CC(CC(C3)C1)C2 (stereo not given),14.3%,
COc1cc(F)ccc1-c1ccnc2nc(C(C)C)nn12,,28.2 µM (active)
Cc1ccc(C(=O)N2CC[C@H](CO)[C@H](NC(=O)C3CC3)C2)cn1,-23.3%,
CCOc1ccc(-c2cc3c(=O)n(CCNC(=O)c4ccc(OC)cc4C)ccn3n2)cc1,,28.2 µM (active)
Cc1cn2nc(C(=O)NCc3cccs3)cc2c(N2CCCC2)n1,-2110%,
Cc1cnc(CCNC(=O)Nc2ccccc2F)n1C1CCC1,-9.92%,
C[S+](=O)([O-])c1ccc(-c2cnc3n[nH]c(-c4ccccc4)c3n2)cc1,,35.5 µM (active)
COc1cc(F)ccc1C(C)=O,15.6%,
Cc1cc(NC(=O)Nc2c(C3=CCCCC3)c(C)nn2C)ccc1Br,-2.95%,
Cc1ccc(C(=O)NC2CCN(c3cnn(CC4CC4)c(=O)c3)CC2)c(C)c1,-10.1%,
COc1cccc(-c2ccc(F)c(C(N)=O)c2)c1OC,-22.1%,
Cc1ccc(NC(=O)c2cc3n(n2)CC(c2ccc4c(c2)OCO4)OC3)cc1C (stereo not given),,35.5 µM (active)
COc1ccccc1C(=O)OCC(=O)NCCNC(=O)COC(=O)c1ccccc1OC,0%,
COc1cccc(CN2CCc3c(cc(C(=O)NCCN4CCCCC4)n3C)C2)c1,,22.4 µM (active)
COc1ccc(-c2cc(C(=O)N3CCN(CC(=O)N4CCOCC4)CC3)c3ccccc3n2)cc1,-999%,
COc1ccc(-c2csc3c2NC(=O)CC3c2ccc(OCC(N)=O)c(OC)c2)cc1 (stereo not given),15.1%,
